The list is not random: actives were taken first. Their share in the collection is about 3.7%.
D3 ag: activates the human D3 dopamine receptor. P35462. D3R DiscoveRx beta-arrestin cells, luminescence, 90 min. max activation, %. 410,000 tested, 0.58% active. AID 652048; in the data active = max activation above about 30%
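Agonist mode: compounds and dopamine controls were applied to plated cells for 90 min at 37 degrees C after an overnight attachment at 1500 cells/well. Luminescent read-out followed 30 - 60 minutes at room temperature with DiscoveRx detection reagent.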
RGS4 inh: human RGS4 inhibition | P49798 | Transcreener GDP fluorescence polarization, RGS4-accelerated GTP hydrolysis | Potency, µM (doses to about 114 µM), actives largely listed as inhibitors | 390,000 tested, 0.039% active | AID 504845; note: nearly all actives have a fitted effect of over 75% in size
Target sequence (P49798 whole entry, looked up): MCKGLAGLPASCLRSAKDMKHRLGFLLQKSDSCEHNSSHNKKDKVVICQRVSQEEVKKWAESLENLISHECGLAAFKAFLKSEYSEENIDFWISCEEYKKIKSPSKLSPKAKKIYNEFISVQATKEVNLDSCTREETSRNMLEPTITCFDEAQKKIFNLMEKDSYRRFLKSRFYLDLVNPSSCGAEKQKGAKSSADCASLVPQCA
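MLSMR compounds (23 nl, pin-transferred) preincubated 10 min at room temperature with a 500nM (2x) first reagent, then RGS4 at 900nM (2x) plus Transcreener GDP mix added; fluorescence polarization (620/688 nm) read before and after 90 min at 30 °C.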
PTHR1 agonist: PTHR1 (human) receptor agonism. 410,000 tested, 0.075% active. Potency, µM (doses to about 115 µM), actives largely listed as activators. HEK293 GP2 PTHR1 cells, GloSensor cAMP luminescence, 1 h. Q03431; note: nearly all actives have a fitted effect of over 55% in size
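HEK-293-derived GP2 cells expressing PTHR1 and a GloSensor cAMP reporter, 3,000/well, plated overnight, given luciferin plus IBMX (each 0.5 mM as added) for 1 h at 37 °C, then compound for 1 h at 37 °C. Luminescence was read after 15 min at room temperature.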
DRD3 antagonist: antagonists of human D3 dopamine receptor; AID 652054; D3R cells, DiscoveRx beta-arrestin luminescence, antagonist mode; hits give low values; P35462; max response, negative = inhibition, %; 360,000 tested, 2.5% active; in the data active = max response below about -50%; inconclusive = no clear call, values can overlap the other calls
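Cells plated overnight at 1500 cells/well, then exposed to library compounds with dopamine controls for 90 minutes at 37 degrees C. DiscoveRx reagent added for 30–60 minutes at room temperature; luminescence read, quantitative HTS format.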
B2AR arrestin: beta2AR (human) beta-arrestin recruitment activity; P07550; beta-arrestin recruitment to beta2AR, cell-based reporter; Potency, µM (series often up to 46.1 µM), hits mostly activators; 330,000 tested, 0.02% active; note: nearly all actives have a fitted effect of over 65% in size
Target sequence (P07550 whole entry, looked up): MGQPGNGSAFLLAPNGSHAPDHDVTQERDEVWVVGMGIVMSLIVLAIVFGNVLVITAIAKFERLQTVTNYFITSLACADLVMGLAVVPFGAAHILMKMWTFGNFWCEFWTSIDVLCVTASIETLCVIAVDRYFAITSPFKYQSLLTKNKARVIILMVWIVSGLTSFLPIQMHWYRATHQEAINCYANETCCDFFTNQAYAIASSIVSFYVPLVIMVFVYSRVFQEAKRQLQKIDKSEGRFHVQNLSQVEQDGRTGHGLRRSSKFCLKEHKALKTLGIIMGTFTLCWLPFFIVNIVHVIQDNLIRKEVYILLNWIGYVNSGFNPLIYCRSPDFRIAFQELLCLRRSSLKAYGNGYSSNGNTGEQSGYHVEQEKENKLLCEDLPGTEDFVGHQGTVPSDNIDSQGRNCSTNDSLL
BRCA1 expr up: increases BRCA1 expression | MCF7-BRCA1-FFLuc reporter, luminescence, 48 h; response scale: scaled: vehicle 0%, 10 µM genistein 100% | 380,000 tested, 1.1% active | Potency, µM (titrated, usually from 46.1 µM), most hits filed as activators | AID 624202; note: nearly all actives have a fitted effect of over 80% in size
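Compounds are tested at multiple concentrations on MCF7 BRCA1-luciferase reporter cells seeded at 2000 per well; after 48 h, a single luminescence end-point is taken and curves fitted to the normalized data.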
Numbers stand for hits; . = inactive; ? = inconclusive; / = not tested or not shown; ! = not active in a repeat; [ ] = remark or other dose. Unless noted, calls come from the whole dose curve; as a rule, active = well fitted curve in the direction sought with a large enough effect; inconclusive = small, poorly fitted or top-dose-only effect, or another doubt; inactive = no such curve, though single readings can be large; an effect the other way counts as inactive or inconclusive.

SMILES | D3 ag | RGS4 inh | PTHR1 agonist | DRD3 antagonist | B2AR arrestin | BRCA1 expr up
CCOc1ccc(/C=N/N(C)c2ccccc2)cc1OC | . | . | . | -54 | . | 4.5µM
COc1ccc(-c2ccc(-c3cc(=O)oc4cc(OC)c(OC)c(OC)c34)cc2)cc1OC | 34 | . | . | . | . | .
CCn1c(=O)c(-c2nc3ccccc3[nH]2)c(O)c2ccccc21 | . | . | . | -86 | . | .
CCC(C)(C)C1CCc2[nH]nc(C(=O)NC3CCCCC3)c2C1 (stereo unspecified) | . | . | . | -62 | . | ?
Cc1ccc(/C(N)=N/OC(=O)c2cccs2)cc1 | . | . | . | ? | . | .
Cc1ccc(C)c(NC(=O)Cn2cc(S(=O)(=O)NC(C)C)c(S(=O)(=O)NC(C)C)c2)c1 | . | . | . | / | / | /
Cc1cc(F)ccc1NC(=O)CN(C)S(=O)(=O)c1ccc(C(=O)N2CCOCC2)s1 | . | . | . | / | / | .
COc1ccc(Cl)cc1C(=O)NNC(=S)NC(=O)c1cc(-c2ccc(Cl)cc2)nc2ccccc12 | . | . | . | -61 | . | .
COc1ccc(/C=N\Nc2ccccn2)c(OC)c1 | . | . | . | . | . | ?
c1cncc(CSc2ccc(-c3ccc4c(c3)OCO4)nn2)c1 | . | . | . | . | . | 5.62µM
O=C(/C=C/c1ccccc1[N+](=O)[O-])Nc1ccccc1 | . | . | . | . | . | 7.1µM
Cc1c(CCC(=O)N2CCC(C(=O)O)(c3ccccc3)CC2)c(=O)oc2cc3oc4c(c3cc12)CCCC4 | . | . | . | . | . | .
[C-]#[N+][C@H](O[C@@H]1O[C@H](CO)[C@@H](O)[C@H](O)[C@H]1O)c1ccccc1 | . | . | . | . | / | .
O=C(Nc1cccc(NC(=O)c2ccco2)c1)c1ccccc1 | . | . | . | . | . | .
Brc1ccc(CSc2ncn[nH]2)cc1 | . | . | . | . | . | .
O=C(NOCC1CC1)c1ccc(F)c(F)c1Nc1ccc(I)cc1Cl | . | / | / | / | / | /
CCc1nnc(NC(=O)c2ccc(OC)cc2)s1 | . | . | . | . | . | 7.1µM
CN(C)CCOc1ccc(/C(=C(/CCCl)c2ccccc2)c2ccccc2)cc1 | . | . | . | -91 | / | .
O=C(CSc1nnc2ccccn12)c1ccc2c(c1)OCCO2 | . | . | . | . | . | 7.08µM
CCCNC(=O)C(Cc1ccccc1)NC(=O)c1ccccn1 (stereo unspecified) | . | . | . | -56 | . | .
CCOc1ccccc1N1CCN(CC(O)COCc2cccs2)CC1 (stereo unspecified) | . | . | . | -85 | . | .
CN1CCN(c2ncnc3c2c(-c2ccccc2)cn3-c2ccc(F)cc2)CC1 | . | . | . | -63 | . | .
N#Cc1ccccc1S(=O)(=O)N1CCN(Cc2cc3c(cc2Br)OCCO3)CC1 | . | / | . | . | / | .
COc1ccc(NC(=O)c2ccc(NC(=O)c3ccncc3)cc2)cc1 | . | . | . | . | . | .
NC(=O)C1(N2CCCCC2)CCN(Cc2ccc(Br)cc2)CC1 | . | . | . | -114.7 | . | .
SMILES | D3 ag | RGS4 inh | PTHR1 agonist | DRD3 antagonist | B2AR arrestin | BRCA1 expr up
CCCCn1nnnc1C1(C)CCC(=O)N1CCc1ccc(OC)c(OC)c1 (stereo unspecified) | . | / | . | . | / | .
COc1cc2c(cc1OC)[C@@H]1O[C@](c3ccsc3)(C2)Oc2cc(C)n(-c3ccccc3)c(=O)c21 | / | / | / | / | .[9.22 µM] | /
Cc1nnc(NC(=O)c2ccc3c(c2)NC(=O)CS3)s1 | . | . | . | . | . | .
Clc1ccc(CSC2=NCCCN2)cc1Cl | . | . | . | -57.5 | . | .
O=C(Nc1ncnc2nc[nH]c12)c1ccccc1 | / | . | / | / | / | .
Cc1cccc(Nc2nc(N)nc(CN3CCN(c4ccccc4F)CC3)n2)c1 | . | . | . | -53 | / | .
O=S(=O)(NCCN1CCCC1)c1cccc2cccnc12 | . | . | . | ? | . | .
CC(=O)Nc1ccc(S(=O)(=O)NCc2csc(C)n2)cc1 | . | . | . | . | . | .
CCN(CC)C(=O)C1CCCN(c2ccc([N+](=O)[O-])cc2/C=N/NC(=O)c2ccc([N+](=O)[O-])cc2)C1 (stereo unspecified) | . | . | . | -79.2 | . | .
COc1ccc(C(CCN2CCOCC2)c2c(OC)cc(OC)c3c(-c4ccccc4)cc(=O)oc23)cc1 (stereo unspecified) | . | . | . | . | . | .
O=C(c1cc(COc2ccc(F)cc2Cl)on1)N(CCO)Cc1cccs1 | . | . | . | . | . | .
COc1cccc(NC(=O)c2cccc3c(=O)c4c([nH]c23)CCCC4)c1 | . | . | . | / | / | /
COc1ccccc1NC(=O)N(C)C[C@H]1OCc2cnnn2CCCC(=O)N([C@H](C)CO)C[C@H]1C | . | / | . | . | / | .
Cc1ccc(C(c2cc(Cl)c3cccnc3c2O)N2CCN(C)CC2)cc1 (stereo unspecified) | . | ? | . | -117.7 | . | .
CN1CCN(c2nc(N3CCN(CCO)CC3)nc3ccccc23)CC1 | . | . | . | . | . | .
CN(C)C(=O)c1ccc2c(c1[N+](=O)[O-])C(=O)c1ccccc1C2=O | . | . | . | ? | . | .
O=C(Nc1ccc2c(c1)CCC2)c1cccc(OC(F)F)c1 | . | . | . | . | / | 2.8µM
CCC1CCCCN1C(=O)CSc1nnc(-c2cccs2)o1 (stereo unspecified) | . | . | . | . | . | 8.91µM
OC(COC(c1ccccc1)c1ccccc1)CN1CCN(c2ccccn2)CC1 (stereo unspecified) | 56 | . | . | . | . | .
COc1ccccc1CNC(=O)CS(=O)(=O)Cc1ccccc1 | . | . | . | . | . | .
CCOC(=O)Cc1csc(SCC(=O)NC2CCC(C)CC2)n1 (stereo unspecified) | . | . | . | . | . | .
CCc1ccc(NC(=S)N2CCN(C)CC2)cc1 | . | . | . | . | . | 11.2µM
O=C(COc1cc(F)ccc1[N+](=O)[O-])N1N=C(c2cccs2)CC1c1ccco1 (stereo unspecified) | . | . | . | -54.9 | . | .
CCCCN(C)CCNC(=O)c1cc2c(-c3ccccc3F)nn(C)c2s1 | . | . | . | -94.8 | . | .
COc1ccc(NC(=O)CN2CCC(C(N)=O)(N3CCCCC3)CC2)c(OC)c1 | . | . | . | . | . | .
CCOC(=O)Cc1csc(NC(=O)c2ccc(C)o2)n1 | . | . | . | . | . | .
Cc1ccccc1C(=O)NC1CCCN(Cc2ccccc2F)C1 (stereo unspecified) | . | . | . | . | . | .
CC1COCC(C)N1C1=C(Cl)C(=O)c2ccccc2C1=O (stereo unspecified) | . | ? | . | -58 | / | .
